# Source: PubChem BioAssay
# This is a sample that favours compounds with a hit; in the whole collection about 11% have one here.
# AMA1 RON2 block: inhibitors of Plasmodium falciparum AMA1-RON2 interaction; AlphaScreen AMA1-biotinylated RON2 peptide binding; Potency, µM (highest dose often 58.2 µM), usual class: inhibitors; 0.2% of 360,000 active; AID 720542; note: nearly all actives have a fitted effect of over 45% in size
#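 AMA1 (3D7) with his tag at 25 nM final met compounds first, then biotinylated RON2 peptide at 25 nM; detection used donor plus acceptor beads, 10 µg/mL apiece, read by AlphaScreen after 30 min at room temperature.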
# HCV inhibitor: blocks hepatitis C virus. Huh7.5.1 HCVcc-Cre infection, luciferase reporter, 44 h. Potency, µM (top dose mostly 41.8 µM), actives largely listed as inhibitors. 3.4% of 340,000 active. AID 651820
#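 Seed cells (1,000/well) for 4 h; treat with compound and infect with HCVcc-Cre, moi about 0.5. Incubate 44 h, then detect luciferase activity.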
# Pf growth 96h: inhibits malaria parasite growth, 96 h | P. falciparum luciferase reporter growth, 96 h | Potency, µM (series often up to 28.7 µM), actives largely listed as inhibitors | 6.9% of 320,000 active | AID 504834
#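 Parasite growth measured via integrated firefly luciferase reporter in P. falciparum. Infected erythrocytes at 2% hematocrit, 0.05% parasitemia final were treated 96 hours at 37 C under 5% CO2, and luminescence was read.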
# AmpC inh detg: AmpC beta-lactamase inhibition with detergent present | P00811 | AmpC hydrolysis of nitrocefin, absorbance 480 nm, 0.01% Triton | Potency, µM (series often up to 114 µM), hits mostly inhibitors | 0.041% of 370,000 active; note: nearly all actives have a fitted effect of over 25% in size
# Target sequence (P00811 whole entry, looked up): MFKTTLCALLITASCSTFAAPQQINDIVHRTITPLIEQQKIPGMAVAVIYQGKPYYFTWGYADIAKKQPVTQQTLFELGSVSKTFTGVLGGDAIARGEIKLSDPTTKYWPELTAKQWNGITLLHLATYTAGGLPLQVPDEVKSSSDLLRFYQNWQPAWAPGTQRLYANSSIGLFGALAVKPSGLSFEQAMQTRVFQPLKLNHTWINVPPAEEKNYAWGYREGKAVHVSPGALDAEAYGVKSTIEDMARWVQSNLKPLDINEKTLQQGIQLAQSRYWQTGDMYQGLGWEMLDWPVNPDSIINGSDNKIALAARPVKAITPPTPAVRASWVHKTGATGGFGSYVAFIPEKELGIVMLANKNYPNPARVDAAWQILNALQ
#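 AmpC (5.3 nM in the dispensed reagent) in 20 mM phosphate pH 7.0 with 0.01% (detergent screen) or 0.0001% Triton X-100 was preincubated with compounds for 15 min at room temperature. Nitrocefin was then added from an 800 uM solution, and hydrolysis was followed at 480 nm.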
# Pf growth 48h: P. falciparum growth inhibition at 48 hours (one generation). P. falciparum luciferase growth in erythrocytes, 48 h. Potency, µM (titrated, usually from 28.7 µM), hits mostly inhibitors. 5.9% of 310,000 active. AID 504832
#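 In quantitative HTS format, infected erythrocytes bearing luciferase-reporter parasites were treated for a single generation at 37 C. Luminescence after adding detection reagent served as the growth measure.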
# AmpC inh no detg: inhibitors of E. coli AmpC beta-lactamase without detergent. Potency, µM (titrated, usually from 57.1 µM), hits mostly inhibitors. AmpC nitrocefin hydrolysis, absorbance 480 nm, 0.0001% Triton. P00811. AID 485341. 0.52% of 330,000 active; note: nearly all actives have a fitted effect of over 20% in size
#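 20 mM phosphate pH 7.0 + 0.01% (detergent screen) or 0.0001% Triton X-100; 5.3 nM AmpC reagent; cpd preinc 15 min RT; nitrocefin (800 uM stock) to start; A480 q20 s × 4 min; Activity was normalised to no-enzyme and no-compound control wells.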
# Hits are given with their value; – = inactive; ? = inconclusive; · = no result shown; [ ] = another dose, or the depositor's remark. Calls come from the whole dose curve; as a rule, active = well fitted curve in the direction sought with a large enough effect; inconclusive = small, poorly fitted or top-dose-only effect, or another doubt; inactive = no such curve, though single readings can be large; an effect the other way counts as inactive or inconclusive.
SMILES,AMA1 RON2 block,HCV inhibitor,Pf growth 96h,AmpC inh detg,Pf growth 48h,AmpC inh no detg
Cn1cc(C=O)c2ccccc21,–,–,10µM,–,–,–
NC(=O)Cc1ccc(Nc2nnc(-c3ccc(O)cc3)c3ccccc23)cc1,–,–,?,–,–,–
CN(Cc1ccccc1)C(=O)CSc1nc2ccsc2c(=O)n1-c1ccc(F)cc1,·,·,·,–,·,·
S=C(NCCc1ccccc1)N/N=C/c1cccs1,–,–,·,·,·,·
COc1cc2c(cc1OC)C(c1ccc(-c3ccc(Cl)cc3Cl)o1)=NCC2,–,11.2µM,?,–,?,–
CCN(CC)c1ccc(/C=N/NC(=S)NCc2ccccc2)cc1,–,–,9.28µM,–,13.1µM,–
CCC(CC)C(=O)Nc1ccc2nc(SCC(=O)N3CCCC3)sc2c1,·,·,·,–,·,·
CC(C)(C)c1ccc(OCC(=O)Nc2ccc(S(=O)(=O)Nc3ncccn3)cc2)cc1,·,·,·,–,·,·
N#CC1=C2SCN(Cc3ccco3)CN2C(=O)CC1c1cccc2ccccc12 (centres undefined),–,–,–,–,11.7µM,–
CC(C)c1cnc2c(c1SCC(=O)Nc1cccc([N+](=O)[O-])c1)c(=O)n(C)c(=O)n2C,·,·,·,–,·,·
C#Cc1ccc([C@@H]2C=C(C(=O)Nc3ccccc3)O[C@H](OCC)[C@H]2CCCO)cc1,–,–,1.85µM,–,?,–
NC12CC3CC(C1)CC(CC(=O)O)(C3)C2,–,–,–,–,–,–
CN(C)c1ncnc2sc(-c3ccccc3)cc12,–,11.2µM,–,?,–,–
CC(C)N1CCc2c(sc(NC(=S)NC(=O)c3ccccc3)c2C#N)C1,–,–,0.47µM,–,10µM,–
Cc1ccc(NC(=O)Nc2nnc(N(C)Cc3ccccc3)s2)cc1,·,·,·,–,·,·
COc1ccc(/C=C/C(=O)Nc2cc(C(F)(F)F)ccc2Cl)cc1OC,–,?,–,?,?,–
O=C(C1=C[C@H](c2csc3ccccc23)C[C@H](OCCCCO)O1)N1CCN(Cc2ccc3c(c2)OCO3)CC1,?,?,1.5µM,–,2.3µM,–
COc1cccc(NC(=O)C2=C(C)C(=O)OC23CCN(C(C)=O)CC3)c1,·,·,·,–,·,·
C=CCn1c(=N)n(CC(O)COc2ccccc2OC)c2ccccc21 (centres undefined),–,?,?,?,·,–
CCN(CC)CCn1c(=N)n(CCOc2ccccc2)c2ccccc21,–,10µM,8.28µM,–,·,–
Cc1ccc(S(=O)(=O)Cc2ccc(C(=O)NCCc3ccc(Cl)cc3)o2)cc1,·,·,·,–,·,·
CC(C)n1c(O)c(N=NC(=O)Cc2csc(N3CCOCC3)n2)c2ccccc21,–,–,?,–,13µM,–
COc1cc(C)c(N(C(C)=O)c2ccccc2)c(C)c1,–,–,·,–,5.9µM,–
COc1cc2c(cc1OC)C(c1ccc(Cl)cc1)N(c1cccc(C#N)c1)C(=O)C2 (centres undefined),·,·,·,–,·,·
CCc1ccc(Nc2n[n+](-c3ccccc3)c(-c3cccc(C)c3)s2)cc1,–,31.6µM,8.28µM,?,?,–
SMILES,AMA1 RON2 block,HCV inhibitor,Pf growth 96h,AmpC inh detg,Pf growth 48h,AmpC inh no detg
CC(C)CCCCCCCCCCCCC(=O)NCC(=O)NC1C(C)OC(Nc2ncnc3nc[nH]c23)C(O)C1O (centres undefined),–,1µM,·,·,·,·
O=C(O)CSc1ncnc2sc3c(c12)CCCC3,–,–,–,–,–,–
COc1cc(OC)c2c(-c3cccc(-c4sccc4C(C)=O)c3)cc(=O)oc2c1,–,3.16µM,·,·,·,–
Clc1ccc(CN2CCN(c3ncnc4scc(-c5cccs5)c34)CC2)cc1,–,?,13µM,–,·,–
O=C(CSc1nc2ccccc2n1Cc1ccc(F)cc1)N1CCN(c2ccc(F)cc2)CC1,·,·,·,–,·,·
O=C(CN1N=C(c2ccc(Cl)cc2)CCC1=O)NCCc1ccc(Cl)cc1,·,·,·,–,·,·
CC(=O)OC1(C(C)=O)CCC2C3CC(C(F)(F)F)C4=CC(=O)CCC4(C)C3CCC21C (centres undefined),–,?,·,·,·,·
CCOC(=O)[C@H]1[C@H]2COc3ccccc3[C@@H]2N2C(=O)c3cc(Br)ccc3NC(=O)[C@@]12C,–,–,6.6µM,–,4.1µM,–
CC(C)(C)OC(=O)NCCCC[C@H](NC(=O)c1[nH]cnc1C(=O)Nc1ccc(Cl)cc1)C(=O)OC(C)(C)C,–,?,5.86µM,–,5.22µM,–
O=C(c1cccc(S(=O)(=O)N2CCCCCC2)c1)N1CCN(c2ccccc2F)CC1,–,–,–,–,11.7µM,–
CCc1ccccc1NC(=O)CCN1C(=O)c2ccccc2C1=O,–,–,?,–,·,–
O=C(c1cccc(S(=O)(=O)N2CCN(c3ccccc3)CC2)c1)N1CCN(c2ccccc2O)CC1,–,?,?,?,10.4µM,–
CN(Cc1ccccc1Cl)C(=O)C1CC(=O)N(c2ccc3c(c2)OCCO3)C1 (centres undefined),–,–,–,–,–,–
CCOc1ccc(-n2c(C)c(C(C)=O)c(C(C)=O)c2C)cc1,–,–,–,?,–,–
C#CCOCCOCCOCCNc1nc(N2CCN(C(=O)[C@H](C)n3cc(CCCN=C(N)N)nn3)CC2)nc(N2CCN(C(=O)[C@H](C)n3cc(CCCN=C(N)N)nn3)CC2)n1,–,–,0.74µM,–,?,–
Cc1c(C(=O)NCCCN2CCCC2=O)oc2ccc(S(=O)(=O)N3CCOCC3)cc12,–,–,·,–,–,–
O=C(CCc1nc2ccccc2s1)N1CCN(S(=O)(=O)c2cccs2)CC1,–,–,13µM,?,?,–
Fc1ccc(Br)cc1C1C=C(c2ccc(Br)s2)Nc2ncnn21 (centres undefined),–,?,–,–,–,–
COCCn1nnnc1CN(Cc1cc2cc(OC)c(OC)cc2[nH]c1=O)C1CCCC1,–,–,·,?,–,–
Cc1nc(C)c(CC(=O)N2CCc3c([nH]c4ccccc34)C2c2ccccn2)s1 (centres undefined),–,–,10µM,–,?,–
